This note sets out measurements from ChEMBL document CHEMBL3988442, “University of Dundee, Small-Polar-MMV Screening Library” (2021).

The campaign covered roughly 69,000 compounds. About 420 (0.61%) showed an effect of 50% or more. Many of the other results were omitted from the sample, so strong results are more common in it than they were.

The target of this assay is T1, Histidine--tRNA ligase (Leishmania infantum) (UniProt A4I591).
T1 sequence (whole entry): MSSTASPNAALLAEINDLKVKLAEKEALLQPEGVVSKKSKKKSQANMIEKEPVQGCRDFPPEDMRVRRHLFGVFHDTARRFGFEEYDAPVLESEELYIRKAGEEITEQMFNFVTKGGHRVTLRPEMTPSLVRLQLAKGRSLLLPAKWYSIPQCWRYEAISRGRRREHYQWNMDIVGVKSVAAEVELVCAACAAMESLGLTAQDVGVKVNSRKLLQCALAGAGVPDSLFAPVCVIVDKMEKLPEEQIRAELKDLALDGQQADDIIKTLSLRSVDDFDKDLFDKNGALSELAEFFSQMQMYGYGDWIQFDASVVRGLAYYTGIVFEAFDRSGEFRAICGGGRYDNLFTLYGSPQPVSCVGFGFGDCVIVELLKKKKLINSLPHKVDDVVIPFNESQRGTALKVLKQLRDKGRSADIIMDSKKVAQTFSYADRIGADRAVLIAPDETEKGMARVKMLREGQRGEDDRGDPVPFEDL
In words: Leishmania infantum Histidine tRNA synthetase (LdHisRS). In kind it is functional. More on the design: scale not given: in the data most compounds retested in dose-response had high values. Particulars: 30 µM.
As to `O=C1N(c2ccccc2)C[C@H]2CN(C3CCC3)CCN12`, the Percent Effect was determined as 22.2%.
Then `Cc1ccc(S(=O)(=O)NC(CO)CC(C)C)cc1N(C)C` (centres undefined), with 43.4%; and `CCn1nc2c(cc1=O)CN(Cc1nc3ccccc3o1)CC2`, with 12.9%.
To `NC(=O)C1=NC2=NS(=O)(=O)c3ccccc3N2N1Cc1ccc(Br)cc1` belongs 59.7%.
To `Cc1nc(CN2C[C@@H]3CN(c4ncc(F)cn4)C[C@@H]3C2=O)cs1` belongs 19.7%; to `Cc1cccc(C(=O)N2CC[C@@H]3CN(c4ncccn4)CCO[C@@H]3C2)c1`, 10%; to `COc1cccn(CC(=O)N(C)CCCOc2c(C)cccc2C)c1=O`, 110%.
As for `O=C(N[C@H]1CCCC[C@@H]1O)c1ccc2nc(-c3ccccc3)[nH]c2c1`, the Percent Effect came out at 3.96%.
For the compound `Cc1cc(N2CCC(C(=O)N(C)C)CC2)nc(-c2ccncc2)n1`, the Percent Effect was 17.1%.
To `CCN(CC)Cc1cn2c(n1)CN(C(=O)c1cnccn1)CC2` belongs 9.02%.
For `Cc1oncc1C(=O)N[C@@H]1CN(c2ncccn2)C[C@@H]2CCCO[C@@H]21`, the Percent Effect is 20%.
Then `Cc1ccc(N2CCCC(N(C)c3nn4cc(C)nc4s3)C2)nn1` (centres undefined), with 15.9%.
To `O=C(c1ccc2[nH]ccc2c1)N1CCn2cnc(COCC3CC3)c2C1` belongs 61.2%.
As to `O=C(Cc1csc(-c2ccco2)n1)N1CCN(c2nccs2)CC1`, the Percent Effect is 20%.
To `Cc1nn(C)cc1C(=O)N1CCC(CSc2ccccc2)C1` (centres undefined) belongs 11%; to `COC[C@@]12CC[C@@H](N3CCOCC3)C[C@H]1CCN(c1ncccc1Cl)C2`, 22.9%; to `CC(C)c1nnc(N2C[C@@H]3CC[C@H](C2)N(CC2CCC2)C3)s1`, 19.1%.
To `Cc1cc(CNc2ccc3nc(C)sc3c2)no1` belongs 58.6%; to `c1cncc(NCCCNC2CCSC2)c1` (centres undefined), 28.6%; to `CN(C[C@@H]1CCC[C@@H]2CN(c3ncccn3)C[C@@H]21)C1CC1`, 23.3%.
To `COc1ccccc1-n1cc(CN2CCN(C)[C@@H]3CS(=O)(=O)C[C@@H]32)cn1` belongs 17.1%; to `Cn1c(NCCN2CCCCCC2)c(C#N)c(=O)n(C)c1=O`, 24.7%.
`CNc1cc(C)nc(-c2cc(NC)nc3[nH]ccc23)n1`: the Percent Effect is -2.04%.
To `CCS(=O)(=O)N1C[C@H]2C[C@H](C(=O)N(C)C)[C@@H](C1)O2` belongs 6.57%; to `O=C(Nc1ccc2c(ccn2CCN2CCOCC2)c1)c1ccncc1`, 25.7%; to `Cc1nccn1CCCn1cncc1-c1ccc2c(c1)CCCN2C`, 30.9%.
Then `CO[C@@H]1CC[C@H]2[C@H]1OCCN2C(=O)c1ccc(C)nc1`, with 7.02%; and `CCN1c2ccc(-c3cncn3CC(=O)NC(C)(C)C)cc2CC1C` (centres undefined), with 42.1%.
Consider `COCC(=O)NC[C@@]1(COc2cnccn2)C[C@@H](O)[C@@H](O)C1`, for which the Percent Effect was 10.8%.
To `COc1ccccc1C(=O)N1CCOC2(CCCN(C(C)=O)C2)C1` (centres undefined) belongs 8%.
`Cn1cc(NC(=O)N2CCC(CN3CCCC3)CC2)ccc1=O`: the Percent Effect came to 6.38%.
To `CC(C)CN1C[C@H]2C[C@H](C(=O)N3CCCC3)[C@@H](C1)O2` belongs 13.2%; to `O=C(N1CCOCC1)[C@@]12CCO[C@@H]1CCN(CC1CCCCC1)C2`, -3.88%.
To `CCC(=O)Nc1ccc2c(c1)C1(CCOCC1)CN2CCF` belongs 22.5%; to `CNC(=O)[C@@]12CCO[C@@H]1CCN(S(=O)(=O)c1ccccc1C)C2`, 5%.
Turning to `COc1ccccc1C1CC(=O)Nc2nc(N3CCCCC3)sc21` (centres undefined), the Percent Effect was 118%.
Consider `CC(C)=CCN1C[C@H]2CC[C@@H]1CN(C(=O)CCc1n[nH]c(C)n1)C2`, for which the Percent Effect came out at -42.5%.
In the case of `O=C1CC[C@H]2CN(C3CCOCC3)CC[C@H]2N1CCC1=CCCCC1`, the Percent Effect is 15.6%.
As to `O=C(c1ncccn1)N1C[C@@H]2COC[C@]2(COc2cccnc2)C1`, the Percent Effect was 17.3%.
As for `CC(C)N1c2sc(-c3ccsc3)nc2CC1C(=O)NC1CC1` (centres undefined), the Percent Effect is 30%.
Then `CC(C)N1CCN2C(=O)N(C3CCCCC3)C[C@H]2C1`, with 18.9%; and `Cc1noc(C)c1C(=O)N1C[C@H]2CCC[C@@]2(COc2ccccn2)C1`, with 17.6%.
Then `COc1cc(CN2CCN(c3cccc(OC)c3)C(=O)C2)cc(OC)c1`, with 18.3%; and `CN(C)C[C@@H]1C[C@@H]2CN(C(=O)Cc3cccs3)CC[C@@H]2N1C`, with 6.42%; and `COc1ccccc1C(C)(C)NCc1ccc(C)o1`, with 2.86%.
Then `COCCN(C(=O)c1ccccn1)c1nc2c(s1)CCc1c-2cnn1C`, with 101%; and `CC(=O)N1[C@H](Cn2cncn2)C[C@@H]2CN(C(=O)c3ccoc3)CC[C@@H]21`, with 13.5%.
`Cn1cc(NC(=O)c2cc[nH]n2)cc(Cl)c1=O`: the Percent Effect was 10.3%.
Turning to `COc1cc(CCO)c(OC)c2c1OCO2`, the Percent Effect amounted to 51.7%.
Consider `O=C(NC1CC1)[C@H]1COC[C@H]2CN(c3ncc(F)cn3)C[C@H]21`, for which the Percent Effect is 12%.
To `Cc1cs/c(=N/C(=O)c2csc(NCC(C)C)n2)[nH]1` belongs 75.3%; to `Nc1ccnc(-c2cc(NC3CCNCC3)nc3[nH]ccc23)c1`, 41%.
Then `Cc1cnc(C(=O)N(CCN(C)C)Cc2ccc(Cl)cc2)cn1`, with 24%; and `Cn1cc(NC(=O)NCc2ccoc2)ccc1=O`, with 120%; and `COc1ccc(CNC(=O)c2ccc(=O)n(C)c2)cc1C`, with -2.08%.
To `CN(C)C[C@H]1OC[C@@H]2CCN(C(=O)c3cccn3C)C[C@@H]21` belongs 9.43%; to `CC(C)c1ccc(C(CN)N2CCc3sccc3C2)cc1` (centres undefined), 17.8%; to `Cn1cccc1C(=O)N[C@@H]1CN(Cc2cccs2)[C@@H]2COC[C@@H]21`, 5.71%.
In the case of `O=C1NCC2(CCCN(C(=O)Cn3nc4ccccc4n3)CC2)O1` (centres undefined), the Percent Effect was 6.45%.
To `COCCN1C[C@H]2CC[C@@H]1CN(C(=O)CCc1n[nH]c(C)c1C)C2` belongs 13.9%.
As to `COc1cc(CNCCn2cc(C)cn2)cc2c1OCCO2`, the Percent Effect came to 9.17%.
Then `CCc1ccc(-c2cc(C(F)(F)F)nc(N3CCC(N)CC3)n2)cc1`, with 71%; and `Cn1ncc(-c2cc(-c3cccc(O)c3)nc(N)c2C#N)c1C1CC1`, with 64.6%; and `COc1cccc(CN2CCN(CC(C)C)C(=O)C2C)c1O` (centres undefined), with 98.9%.
In the case of `Cc1oncc1C(=O)N[C@@H]1CN(Cc2ccco2)C[C@@H]2CCCO[C@@H]21`, the Percent Effect was found to be 4.54%.
As for `Cn1cccc(NC(=O)N2CCC(Cc3ccccc3)C2)c1=O` (centres undefined), the Percent Effect stood at 106%.
For the compound `Cn1cc(NC(=O)c2cccc(C(F)(F)F)c2)c(=O)n(C)c1=O`, the Percent Effect was 22.9%.
To `Nc1cccnc1N1CCCCCC1` belongs 58.3%; to `O=C(NC1CC1)[C@@H]1C[C@@H]2CCN(Cc3ccccc3)C[C@@H]2O1`, -7%.
On to `COc1cc(N2C[C@H](C(=O)NC3CC3)[C@@H]3CCO[C@@H]3C2)ncn1`, for which the Percent Effect is 3.23%.
With `CCCN(C(=O)c1cnc(C)cn1)c1nc2c(s1)CCc1c-2cnn1C`, the Percent Effect was 99%.
Take `CCCn1nc2c(cc1=O)CN(Cc1cc(C)on1)CC2`: the Percent Effect was determined as 55.8%.
Take `Cc1nc(O)cc(CCNC(=O)CC[C@@H]2CCCN3CCCC[C@H]23)n1`: the Percent Effect stood at 5.38%.
With `O=S(=O)(N1CCCC1)N1C[C@@H](c2cccc(F)c2)[C@@H]2NCCCCC[C@H]21`, the Percent Effect amounted to -7.37%.
Consider `CCn1cc(CNc2ccc(Br)c(OC)c2)cn1`, for which the Percent Effect turned out to be 16.9%.
As to `CC(C)[C@H](NS(C)(=O)=O)C(=O)NCc1cc(-c2ccccc2)n[nH]1`, the Percent Effect was 17.1%.
For the compound `CC(=O)N1CCN(C(=O)Cc2cnc(-c3c(Cl)cccc3Cl)s2)CC1`, the Percent Effect came to -1.1%.
Regarding `CCCn1nc2c(cc1=O)CN(CCS(C)(=O)=O)CC2`, the Percent Effect was 40.5%.
With `CC(C)c1cc(N2CCC(C(C)N3CCCC3)CC2)n2nccc2n1` (centres undefined), the Percent Effect came out at 69.4%.
Regarding `CC(=O)N1CCN(C(=O)C(C)Nc2ccc3ncsc3c2)CC1` (centres undefined), the Percent Effect was determined as 28.9%.
To `O=C(c1ncccn1)N1C[C@H]2CCC[C@@]2(COCc2cccnc2)C1` belongs -3.92%.
Then `CCn1cc(CNc2ccc3nccnc3c2)cn1`, with 90.9%.
To `Cn1ncc2c1NC(=O)CC2c1ccccc1Br` (centres undefined) belongs -2.5%; to `C1CC(CN2C[C@@H]3C[C@@H](c4nnc(C5CC5)o4)O[C@@H]3C2)CCO1`, 11.1%; to `CN(C)CCN1C(=O)CC[C@@H]2[C@H]1CCN2C(=O)c1ccc(C#N)cc1`, 17.1%.
For the compound `Cc1nc(N2CCCC2)nc2c1CCN(C(=O)C1CCCCC1)CC2`, the Percent Effect was found to be 23.1%.
To `CCOc1ccc2nc(CN3CCC(CNC(C)=O)C3)ccc2c1` (centres undefined) belongs 37.3%.
Then `CC(C)CC(=O)N1C[C@@H]2CCN(c3ncccn3)C[C@@H]2C1`, with 17.1%.
Then `Cc1ccc(S(=O)(=O)Nc2ccc(-n3nnn(C)c3=O)cc2)cc1`, with 12.2%.
For `OC[C@H]1CC[C@]2(CC1)CN(Cc1ccsc1)Cc1ccccc1O2`, the Percent Effect is 16.5%.
To `c1ccc(-c2cc(CN3C[C@@H]4CC[C@H](C3)N(CC3CCC3)C4)on2)cc1` belongs 51.7%.
Then `CNC(=O)CN1CCO[C@H]2CN(CC3CCOCC3)C[C@H]21`, with 32%; and `c1ccc(CN2C[C@@H]3CC[C@H](C2)N(Cc2nnc(C4CC4)o2)C3)cc1`, with 34%.
Take `c1cncc(N2CCC3(CCCN(c4ccncc4)C3)CC2)c1`: the Percent Effect stood at 15.3%.
Then `N#Cc1ccsc1N1CCC(Sc2ccncc2)C1=O` (centres undefined), with 53.1%; and `COc1cccc(CNc2cc(C)nc(-c3ccncc3)n2)c1O`, with 19.2%; and `Cc1ccc(C(=O)N2C[C@@H]3[C@@H](C2)OCC(=O)N3Cc2cccnc2)o1`, with 22.1%.
For `Cn1cccc1C(=O)N1CC[C@@H]2[C@@H]1CC(=O)N2CC1CCOCC1`, the Percent Effect came out at 19.3%.
Take `c1cc2nccc(CC3CCCN(C4CCOCC4)CC3)c2cn1` (centres undefined): the Percent Effect came to 22.7%.
To `Cn1cnc2c1CCN(Cc1nc(COc3ccc(F)cc3)no1)C2` belongs -98.5%; to `CCCS(=O)(=O)N1C[C@@H](c2nc(C)no2)C[C@H]2OCC[C@H]21`, 11.7%; to `O=C(NCc1cccnc1N1CCc2ccccc2C1)c1cnc[nH]1`, 18.6%.
In the case of `COc1cccn(Cc2nnc(-c3cccnc3)o2)c1=O`, the Percent Effect worked out at 39.3%.
Turning to `O=C(NCc1ccco1)[C@H]1COC[C@H]2CN(Cc3ccccn3)C[C@H]21`, the Percent Effect worked out at 14%.
As for `COc1cccn(CC(=O)N2CCC3(CCNCC3)C2)c1=O`, the Percent Effect came out at 116%.
Then `Cc1nnc(N2C[C@H](OCc3cccnc3)[C@H]3OCCC[C@H]32)s1`, with 24.3%; and `Cc1ncsc1CN1CC[C@H]2OCC[C@@]2(C(=O)N2CCCO2)C1`, with 16.8%; and `O=C1CC[C@]2(CC[C@@H](NCc3ccsc3)CC2)N1Cc1ccccc1`, with 25%.
For the compound `COc1ccc(Oc2ncccc2F)cc1CN1CCCC1`, the Percent Effect was 15.8%.
To `CC(C)=CCN1CCN(C(=O)c2snnc2C)[C@H]2CS(=O)(=O)C[C@H]21` belongs 5%.
Then `c1ccc(Oc2ccc(OC34CCCN(CC3)C4)cc2)cc1` (centres undefined), with 61.2%; and `O=C1CC(c2ccc(C(=O)O)cc2)c2ncn(-c3ccc(Cl)cc3)c2N1` (centres undefined), with 55%.
Then `CC(C)CNC(=O)N1C[C@H]2C[C@H](C(=O)NCc3ccccc3)[C@@H](C1)O2`, with 14.6%; and `Cc1nnc([C@@H]2CC[C@@H]3[C@@H](CCN3C3CCC3)O2)o1`, with 5.26%.
